Test results as given in PubChem BioAssay AID620 (Sanford-Burnham Center for Chemical Genomics, 2007).
Screen size: about 87,000 compounds; about 360 (0.41%) were called active. Many of the other results were omitted from the sample, so actives are more common in it than they were. Values without a mark were called inactive. Cut-off read from the data, not from the text of the source: active = cytotoxicity above about 50%; inactive = the rest.

Assay: cytotoxicity in HT1080 fibrosarcoma cells, cell-based, fluorescence readout (AID 620);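 note: cells exposed to compound overnight then 4 h with Alamar Blue; 0% = vehicle DMSO and 100% = killing control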
Details: HT1080 viability, at 10 µM, hits give high values

SMILES	cytotoxicity
CCOC(=O)c1[nH]c(C)c(C(=O)Nc2ccc(C)c(F)c2)c1C	-2.9%
CCc1ccc2nc(SCC(=O)N3CC(=O)Nc4ccccc43)c(C#N)cc2c1	-5.8%
CCOC(=O)COc1cccc2c(=O)n(CC(=O)NCc3ccc4c(c3)OCO4)ccc12	13.3%
CN(C)CCCN1c2ccccc2Sc2ccccc21	15.9%
CCN(CC)S(=O)(=O)c1cccc(-c2nnc(SCC(=O)NC3CCCC3)n2N)c1	-9.2%
CN(C)c1ccc(-c2nn3c(-c4ccccc4Cl)nnc3s2)cc1	57.2% (active)
CCCCOc1ccc(Br)cc1/C(C)=N/NC1=NCCN1	65.1% (active)
CCCCOc1ccccc1C1CC(=O)NC2=C1C(=O)CCC2 (stereo not drawn)	56% (active)
CCCCNc1c(C(=O)OCC)c(=O)[nH]c2ccccc12	0.1%
CCOc1ccc(S(=O)(=O)N2c3ccccc3CC2C)cc1 (stereo not drawn)	74.1% (active)
CCOC(=O)c1[nH]c2c(c1C)C(=O)CC(c1ccc(F)cc1)C2 (stereo not drawn)	70.2% (active)
CCOC(=O)C(C)Oc1cccc2c(=O)n(CC(=O)N3CCc4ccccc43)ccc12 (stereo not drawn)	4.2%
COc1ccc(Br)cc1CN1CCCC(C(=O)N2CCCCCC2)C1 (stereo not drawn)	1.9%
Cc1oc(-c2ccccc2F)nc1CS(=O)(=O)CC(=O)N1CCc2ccccc21	-3.2%
CCn1ncc(C2=NOC(C(=O)Nc3ccc(C)cc3)C2)c1C (stereo not drawn)	7.8%
CC(CCc1ccccc1)NC(=O)CSc1nnnn1C (stereo not drawn)	9.7%
O=C(NCc1ccc2c(c1)OCO2)c1ccc(CN2CCOCC2)cc1	-0.5%
c1ccc2[nH]c(CSc3nc4ccccc4s3)nc2c1	-3.3%
CCCOC(=O)c1[nH]c2c(c1C)C(=O)CC(c1ccc(OC)c(OC)c1)C2 (stereo not drawn)	7.2%
c1ccc(-c2nc3ccccc3nc2N2CCOCC2)cc1	19.1%
CC(=O)Cc1nsc(NC(=O)C2Cc3ccccc3C(=O)O2)n1 (stereo not drawn)	-9.2%

SMILES	cytotoxicity
O=C(C1CCCN(Cc2cccc(F)c2)C1)N1CCCCC1 (stereo not drawn)	14.1%
COc1cc(C2C(C#N)=C(N)Oc3cc(O)ccc32)cc(OC)c1OC (stereo not drawn)	64.7% (active)
Cn1c(-c2sc(=S)n(-c3ccccc3)c2N)nc2ccccc21	-7.2%
Cc1nc2nc(SCC(=O)NCc3ccco3)nn2c(C)c1Cc1c(F)cccc1Cl	-13.6%
Cn1c(/C=C/c2ccc([N+](=O)[O-])o2)nc2ccccc2c1=O	85.1% (active)
CN1/C(=C\C(=O)C(F)F)C(C)(C)c2ccccc21	-3.2%
CCc1cc2c(=O)n(Cc3ccco3)c(SCC(=O)N3CCCc4ccccc43)nc2s1	-1.5%
COc1cc(C2CC(=O)c3cnc(N)nc3C2)cc(OC)c1OC (stereo not drawn)	0.9%
CCn1c(SCC(=O)Nc2ccc3c(c2)OCO3)nnc1-c1cnccn1	102% (active)
O=c1[nH]c(=O)n([C@H]2C[C@H](O)[C@@H](CO)O2)cc1C(F)(F)F	4.2%
Cc1cc(C)c(C)c(S(=O)(=O)NCC(=O)N2CCCC2)c1C	6.8%
N#CC1=C2C=CC=CN2CC1=O	-0.7%
Cc1cc(C(=O)CSc2nnc(-c3ccccc3F)o2)c(C)n1Cc1cccs1	-6.5%
CC(C)CCOc1ccc(C(=O)O)cc1	-1.4%
CCOC(=O)C1CCN(C(=O)CCCN2C(=O)c3ccccc3C2=O)CC1	5%
CCOc1ccc(N2C(=O)CSC23CCCCC3)cc1	-10.8%
O=C(O)c1n[nH]c2c1CCCC2	-12.7%
O=C(Nc1ccc(N2CCOCC2)c(Cl)c1)c1c(F)c(F)c(F)c(F)c1F	8.9%
CN1C(=O)c2ccc(S(=O)(=O)c3ccc(C(=O)O)cc3)cc2C1=O	3.3%
N#CC1=C(N)Oc2cc(N)ccc2C1c1ccc(F)cc1 (stereo not drawn)	-0.8%
CCCNC(=O)C1CN(S(=O)(=O)c2ccccc2)CCN1S(=O)(=O)c1ccccc1 (stereo not drawn)	3.1%

SMILES	cytotoxicity
CN(C)S(=O)(=O)c1cccc(-c2nnc(-c3ccccc3)o2)c1	-8%
CCN1C(=C2C(=O)c3ccccc3C2=O)C=Cc2ccccc21	12.1%
Cc1cc(-n2c(C)cc(C(=O)COc3ccc4ccc(=O)oc4c3)c2C)no1	7.7%
Fc1ccc(-c2nnc(CN3CCN(c4ncc(C(F)(F)F)cc4Cl)CC3)o2)cc1	-2.5%
Cn1ncc(N=Cc2ccc([N+](=O)[O-])cc2)c1C(=O)N1CCOCC1	-3.9%
COc1ccc(OC)c(NC(=O)c2[nH]c(C)c(C(C)=O)c2C)c1	11.3%
Cn1c2ccccc2c2cc(C(=O)O)ccc21	6.9%
Cn1c(=O)c2c(nc(SCCN3CCOCC3)n2Cc2ccc(Cl)cc2)n(C)c1=O	-7%
CCN1C(=O)/C(=C\N2CCCc3ccccc32)SC1=S	52.5% (active)
CCCCCCc1ccc(-c2ncc(N)cn2)cc1	97.1% (active)
C[C@@H](C(=O)NCCc1c[nH]c2ccccc12)[C@@H]1C[C@@]1(C)[C@@H](NC(=O)OCc1ccccc1)c1ccccc1	0.9%
CCOc1cc(-c2noc(-c3ccncc3)n2)cc(Br)c1OC	-6.4%
COc1cc(C2=NOC(C(=O)NCc3ccc(F)cc3)C2)cc(OC)c1OC (stereo not drawn)	64.5% (active)
COC(=O)[C@H](C)NC(=O)Nc1ccc(S(N)(=O)=O)cc1	-17.4%
CC12CCC(C(=O)N3CCCCC3)(CC1=O)C2(C)C (stereo not drawn)	-0.3%
OCCN1CCN(CCCN2c3ccccc3Sc3ccc(C(F)(F)F)cc32)CC1	91.7% (active)
COc1cccc(-n2c(Cc3cc(=O)[nH]c(=O)[nH]3)nnc2SCC(=O)N2CCCC2)c1	3.9%
CCOc1ccccc1NC(=O)CN(c1ccc(OC)cc1)S(=O)(=O)c1c(C)noc1C	53.1% (active)
CCOC(=O)c1c(C)cc(=O)oc1C	-21.5%
COCCCNC(=O)c1cccc(C(=O)NCCCOC)c1	0.6%
COc1cc(CNc2ccc3c(c2)CCC3)cc(OC)c1O	-2.4%
